Measurements: ChEMBL document CHEMBL3988442, “University of Dundee, Small-Polar-MMV Screening Library” (2021)
About 13,000 (27%) of roughly 48,000 compounds showed an effect of 50% or more. The list shows a part of the results.

system: Wolbachia pipientis; assay: Anti-Wolbachia Cell-Based Screen; format: functional; set-up: scale not given: in the data most compounds retested in dose-response had high values; details: 5 µM

| Compound | Percent Effect |
| --- | --- |
| CN(Cc1nccs1)C1CCN(c2cccc(-c3cscn3)c2)CC1 | -5.707% |
| O=C(CCOc1ccc(Br)cc1)N1CCN(c2cnccn2)CC1 | 108.9% |
| Cc1ccc(N2CCOCC3(CCCN(c4ncc(F)cn4)C3)C2)nn1 (configuration not stated) | 110.3% |
| O=C(c1ccc2cc[nH]c2c1)N1CCCN(Cc2cscn2)CC1 | 102.9% |
| CCOC(=O)CN1CCC(NC(=O)OC(C)(C)C)CC1 | -0.4465% |
| CO[C@@H]1CCN(C(=O)c2cnoc2C)[C@H]1Cc1ccccc1 | -17.67% |
| CCOC(=O)c1nnc2ccccc2c1N1CCN(CC)CC1 | -7.556% |
| CC(Nc1cccc(CN2CCOC2=O)c1)C(=O)NC(N)=O (configuration not stated) | 6.904% |
| Cc1ccc(CN(C)C(=O)CN2CCCC2c2cnn(C)c2)cc1 (configuration not stated) | -7.848% |
| CCOCCCNC(=O)NC(C)c1ccc(-n2cncn2)cc1 (configuration not stated) | -14.96% |
| Cc1ccc(C)c(OCc2cc(C(=O)N(C)Cc3nonc3C)no2)c1 | -9.317% |
| Cc1nccc([C@@H]2C[C@@H]3CCN(S(=O)(=O)C4CC4)C[C@H]3O2)n1 | 103.3% |
| CCn1cnnc1C1CCN(C(=O)c2cc3c(s2)CCC3)CC1 | -8.588% |
| CCN(C)CC1CCN(C(=O)NCCC2Cc3ccccc3C2)C1 (configuration not stated) | -23.1% |
| Cc1ccc(C#N)c(N2CCC3(CCCN(C4CCOCC4)C3=O)C2)n1 (configuration not stated) | 93.97% |
| COc1ccccc1CN1C(=O)O[C@@H]2CN(c3nccs3)C[C@@H]21 | -9.448% |
| O=C(CCc1ccc(O)cc1)N1CCC(Cc2ccc(CO)cc2)C1 (configuration not stated) | -11.56% |
| COc1c(CNCCC(=O)NC2CCCCC2)c(C(C)C)nn1C | 109.1% |
| Cc1cccc(-c2c[nH]c(C3CCCN3C(=O)Cn3cc(C)cn3)n2)c1 (configuration not stated) | -5.472% |
| Cc1cc(NC(=O)CN2CCn3c(nnc3C(C)C)C2)on1 | -16.14% |
| CN(CCc1cccs1)C(=O)Nc1ccc2c(c1)C(=O)N(C)CC2 | -32.58% |
| COc1ccc(CC(C)(O)CNC(=O)Cc2ccc(F)cc2)cc1 (configuration not stated) | 8.313% |
| COCCNC(=O)[C@H]1CN(c2ncccn2)C[C@H]2OCC[C@@H]12 | -34.97% |
| O=C(NCc1ccccn1)[C@]12COC[C@H]1CN(Cc1ccccc1F)C2.O=C(O)C(F)(F)F.O=C(O)C(F)(F)F | 103.6% |
| CN(C)CCCN1CC2(CCN(C3CCCOC3)CC2)OC1=O (configuration not stated) | -5.756% |
| O=C(Cc1ccc(F)cc1)NCc1ccc(C(=O)O)o1 | -2.994% |
| Cc1ccc(CN2CCCC23Cc2ccccc2CNC3=O)cc1 (configuration not stated) | 128.7% |
